LGR2 inh: blocks bursicon-induced cAMP signaling via Drosophila LGR2; AID 720647; hit rate 0.35% among 380,000; inhibition, % at 9.99 µM; HEK293 LGR2, CRE-luciferase, bursicon-stimulated, 4 h;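 active = drop in luminescence signal, shown as inhibition above about 50% in the replicate tests, limit read from the data, passing the limit was not always enough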;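 note: agonist challenge used bursicon conditioned medium at about half maximal strength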
TROY NFkB inh: blocks TROY-dependent signaling in reporter cells; Q293 LMP1-TROYcd NF-kB luciferase reporter, 4 h; inhibition, % at 10 µM; hit rate 0.98% among 360,000; AID 1347056;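 active = compounds whose plate-normalised and pattern-corrected inhibition of the luciferase reporter signal at the single screening dose is 50% or more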
aDG glyco up: alpha-DG glycosylation activation; Pro5-aDG cells, alpha-DG glycosylation AlphaScreen (IIH6); 0% Pro5, 100% B10-LARGE cell signal; AID 624168; hit rate 0.22% among 360,000; activation, % at 10 µM;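 active = activation of at least 8% versus controls, or a plate z-score of at least 8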;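 note: Pro5 are CHO cells carrying HIG-tagged alpha-DG that lacks glycosylation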
HSP90 inh: HSP90 refolding inhibition in rabbit reticulocyte lysate; luciferase refolding luminescence, 3 h; inhibition, % at 5.6 µM; hit rate 0.91% among 290,000; AID 1789;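 active = inhibition above the screen-wide mean plus 3 SD, computed separately per campaign, cut at about 16% in these data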;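 note: 0% = DMSO wells and 100% = 60 µM geldanamycin wells; inhibitors lower the luminescence because luciferase stays unfolded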
TWEAK-Fn14 inh: blocks TWEAK-Fn14 interaction in a reporter cell assay; TWEAK-stimulated Fn14 reporter cells, luciferase luminescence, 8 h; inhibition, % at 10 µM; hit rate 2% among 360,000; in the data active = inhibition above about 50%
EBV LMP1 NFkB: inhibitors of Epstein-Barr LMP1-induced NF-kappaB reporter. LMP1-induced NF-kappaB luciferase reporter cells, luminescence. inhibition, % at 12.5 µM. hit rate 0.69% among 350,000; in the data active = inhibition above about 41%;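 note: 0% = neutral control wells and 100% = reference inhibitor control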
HSP90 inh confirm: HSP90 inhibition, confirmation assay. shares compounds with HSP90 inh. rabbit reticulocyte lysate, luciferase refolding luminescence, 3 h. inhibition, % at 5.9 µM. hit rate 64% among 2,300; in the data active = inhibition above about 18%;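 note: 0% = vehicle wells and 100% = reference inhibitor wells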
FLuc counter: firefly luciferase inhibition, HSP90 counter-screen; shares compounds with HSP90 inh; purified native firefly luciferase, luminescence; inhibition, % at 5.9 µM; hit rate 48% among 2,300;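 active = inhibition above the mean inhibition of all tested sample wells plus 3 SD, cut at about 10% in these data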;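 note: 0% = DMSO with luciferase and 100% = wells lacking luciferase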
Target sequence (P08659 whole entry, looked up): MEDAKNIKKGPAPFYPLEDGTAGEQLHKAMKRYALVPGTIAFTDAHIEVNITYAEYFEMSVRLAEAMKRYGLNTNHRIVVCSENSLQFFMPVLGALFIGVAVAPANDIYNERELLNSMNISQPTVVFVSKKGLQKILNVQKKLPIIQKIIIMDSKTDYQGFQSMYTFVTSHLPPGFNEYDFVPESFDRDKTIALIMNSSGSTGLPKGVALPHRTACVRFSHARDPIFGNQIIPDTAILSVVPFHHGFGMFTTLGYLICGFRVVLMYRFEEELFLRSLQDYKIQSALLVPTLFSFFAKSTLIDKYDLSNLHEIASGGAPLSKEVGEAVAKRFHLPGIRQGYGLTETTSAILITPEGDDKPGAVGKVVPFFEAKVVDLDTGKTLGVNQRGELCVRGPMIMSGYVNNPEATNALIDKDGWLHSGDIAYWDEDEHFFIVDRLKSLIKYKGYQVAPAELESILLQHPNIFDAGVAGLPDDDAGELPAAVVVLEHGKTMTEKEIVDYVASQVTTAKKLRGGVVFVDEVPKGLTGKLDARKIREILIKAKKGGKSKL
Starred values were filed as active, the others as inactive. Rows were chosen to be rich in hits. Some 2.6% of all compounds tested hit in one or more screens of this group.

For Cc1nc(NCC2CCCO2)c2oc3ccccc3c2n1 (configuration not stated) the results were TROY NFkB inh -1.2, aDG glyco up 0.3, HSP90 inh -6.4, TWEAK-Fn14 inh -3.9 and EBV LMP1 NFkB 2.5.
For CC(=O)c1ccc(NC(=O)CCCC(=O)c2ccccc2)cc1 the results were LGR2 inh -4.2, TROY NFkB inh -35.5, aDG glyco up 0.0, HSP90 inh 2.7, TWEAK-Fn14 inh -7.3 and EBV LMP1 NFkB 0.4.
For Cc1c(C(=O)O)cccc1-c1ccc(/C=C2\SC(=O)NC2=O)o1 the results were LGR2 inh 26.4, TROY NFkB inh -29.9, aDG glyco up 0.2, HSP90 inh 28.7*, TWEAK-Fn14 inh -10.4, EBV LMP1 NFkB 10.4, HSP90 inh confirm 39.3* and FLuc counter 16.8*.
Screening COc1cc(/C(C)=N/Nc2ccc(C(=O)O)cc2)cc(OC)c1OC returned LGR2 inh -16.9, TROY NFkB inh 34.8, aDG glyco up -0.1, HSP90 inh 24.8*, TWEAK-Fn14 inh 20.9, EBV LMP1 NFkB -10.2, HSP90 inh confirm 43.2* and FLuc counter 34.2*.
Screening CC(=O)Nc1ccc(S(=O)(=O)N2CCN(c3cc4c(cc3[N+](=O)[O-])n(C)c(=O)n4C)CC2)cc1 returned LGR2 inh -1.8, TROY NFkB inh 21.0, aDG glyco up -0.3, HSP90 inh -3.1, TWEAK-Fn14 inh 0.9 and EBV LMP1 NFkB 8.0.
`COc1ccc(/C=N/Nc2nc3ccccc3s2)cc1O` gave LGR2 inh 85.9*, TROY NFkB inh 60.5*, aDG glyco up -0.4, HSP90 inh 21.5*, TWEAK-Fn14 inh 74.5*, EBV LMP1 NFkB -19.2, HSP90 inh confirm 55.4* and FLuc counter 49.0*.
CC(C)(C)C(=O)Nc1ccc(-c2cn3ccsc3n2)cc1 was read as TROY NFkB inh 48.2, aDG glyco up 0.4, HSP90 inh 29.0*, TWEAK-Fn14 inh 74.1*, EBV LMP1 NFkB 27.2, HSP90 inh confirm 48.8* and FLuc counter 32.6*.
For N/C(=N\OC(=O)c1cccc(Cl)c1)c1ccccn1 the results were LGR2 inh 73.4*, TROY NFkB inh 67.8*, aDG glyco up 0.4, HSP90 inh 34.3*, TWEAK-Fn14 inh 92.0*, EBV LMP1 NFkB 17.0, HSP90 inh confirm 30.9* and FLuc counter 76.4*.
`C/C(=C\c1ccc(Cl)cc1)C(=O)c1c(C)cc(C)[nH]c1=O` gave LGR2 inh 27.5, TROY NFkB inh 32.3, aDG glyco up 0.1, HSP90 inh 7.2, TWEAK-Fn14 inh 31.3 and EBV LMP1 NFkB 22.0.
`O=Cc1ccc(-c2ccc(F)cc2)o1` gave LGR2 inh 39.0, TROY NFkB inh 6.3, aDG glyco up -0.2, HSP90 inh 1.6, TWEAK-Fn14 inh -3.5 and EBV LMP1 NFkB 0.2.
Screening COc1ccc(NC(=O)N(C)C[C@@H]2Oc3ccc(NC(=O)Nc4cccc5ccccc45)cc3C(=O)N([C@@H](C)CO)C[C@H]2C)cc1 returned LGR2 inh -35.8.
N#C[C@@H]1[C@H](c2ccc(C3=CCCCC3)cc2)[C@H](CO)N1C(=O)c1ccccn1 was read as LGR2 inh 4.4.
CC(=O)/C(N=Nc1cccc(C(F)(F)F)c1)=C(\C)O was read as TROY NFkB inh -3.0, aDG glyco up 0.5, HSP90 inh 2.3, TWEAK-Fn14 inh 14.8 and EBV LMP1 NFkB 0.5.
For O=C(CN1C(=O)c2ccccc2S1(=O)=O)c1ccc2c(c1)OCCCO2 the results were LGR2 inh 92.7*, TROY NFkB inh 80.8*, aDG glyco up -0.2, HSP90 inh 80.2*, TWEAK-Fn14 inh 102.0*, EBV LMP1 NFkB 85.7*, HSP90 inh confirm 82.0* and FLuc counter -19.2.
COC(=O)C1=C(C)N(c2ccc(Cl)cc2)/C(=C/c2cccs2)C1=O was read as LGR2 inh -16.7, TROY NFkB inh -0.7, aDG glyco up -0.2, HSP90 inh 6.9, TWEAK-Fn14 inh -4.1 and EBV LMP1 NFkB -13.8.
Screening COc1cccc(C(=O)CC(=O)C(=O)Nc2cc(OC)ccc2OC)c1 returned LGR2 inh -9.0, TROY NFkB inh -18.6, aDG glyco up 0.0, HSP90 inh -6.0, TWEAK-Fn14 inh 21.2 and EBV LMP1 NFkB -2.3.
CC(C)(C)OC(=O)N(CCc1ccccc1)Cc1ccc(OCc2cccc(NC(=O)C3CCCC3)c2)cc1 was read as LGR2 inh 0.2, TROY NFkB inh -8.2, aDG glyco up 0.1, TWEAK-Fn14 inh 4.4 and EBV LMP1 NFkB -6.3.
`O=C(Cc1ccccc1)N1CC2(C1)[C@@H](c1ccccc1)[C@@H](CO)N2S(=O)(=O)Cc1ccccc1` gave LGR2 inh -9.9.
`O=C(O)c1ccc(N/N=C/c2c[nH]c3ccccc23)cc1` gave LGR2 inh 59.1*, TROY NFkB inh 52.6*, aDG glyco up -0.2, HSP90 inh 81.7*, TWEAK-Fn14 inh -16.4, EBV LMP1 NFkB 35.9, HSP90 inh confirm 89.1* and FLuc counter 86.0*.
`CO[C@H]1CC[C@@H]2CCN(C)C(=O)[C@@H](C)CN(C)C(=O)c3cccc(C#N)c3OC[C@H]1O2` gave LGR2 inh 2.4.
For COc1ccccc1C(=O)N(CCC1CCCN1C)c1nc2ccccc2s1 (configuration not stated) the results were LGR2 inh 97.5*, TROY NFkB inh 89.0*, aDG glyco up 0.7, HSP90 inh 67.3*, TWEAK-Fn14 inh 100.9*, EBV LMP1 NFkB 1.7, HSP90 inh confirm 70.3* and FLuc counter 68.7*.
For O=C(O)c1ccc(N/N=C/c2cn(Cc3ccccc3F)c3ccccc23)cc1 the results were LGR2 inh -56.8, TROY NFkB inh 31.4, aDG glyco up -0.1, HSP90 inh 36.4*, TWEAK-Fn14 inh 32.7, EBV LMP1 NFkB -19.2, HSP90 inh confirm 38.5* and FLuc counter 32.0*.
`Cn1c2ccccc2c(=O)c2ccc(C#CC3(N)CCCCC3)cc21` gave LGR2 inh 4.8, TROY NFkB inh 62.3*, aDG glyco up 0.2, HSP90 inh 33.7*, TWEAK-Fn14 inh 33.7, EBV LMP1 NFkB 1.0, HSP90 inh confirm 30.1* and FLuc counter 9.0.
For CN(C)C(=O)CCc1nc(-c2ccc(C(C)(C)C)cc2)no1 the results were LGR2 inh -34.9, TROY NFkB inh -31.5, aDG glyco up -0.2, HSP90 inh 19.8*, TWEAK-Fn14 inh -13.9, EBV LMP1 NFkB -9.8, HSP90 inh confirm 27.0* and FLuc counter 0.1.
For Cc1[nH]c2ccccc2c1/C=N/Nc1nncn1N the results were LGR2 inh -94.1, TROY NFkB inh -24.0, aDG glyco up 0.0, HSP90 inh 78.3*, TWEAK-Fn14 inh -27.2, EBV LMP1 NFkB -7.5, HSP90 inh confirm -9.6 and FLuc counter -37.0.
